# Data published in publication doi:10.1101/2024.03.05.583629.
# Biological target: pT7_6His-AlfaTag-ZIF268 (human, UniProt P18146 335-423)
# Test: PADIT-seq
# Conditions: dsDNA, one strand shown
row,Sequence,binding signal [log2FC]
1,CTCGAGGATATCAAGATCTGGCCTCGGCGCGTGGATCGGAACCTCTAGCTAGCCGACTCACTATAGGGATAATCGCCCTGAGCAAAGACC,0.142 ± 0.102
2,CTCGAGGATATCAAGATCTGGCCTCGGCGCGTGGATTGGAACCTCTAGCTAGCCGACTCACTATAGGGATAATCGCCCTGAGCAAAGACC,0.000823 ± 0.102
3,CTCGAGGATATCAAGATCTGGCCTCGGCCGCCCACGCGGAACCTCTAGCTAGCCGACTCACTATAGGGATAATCGCCCTGAGCAAAGACC,2.69 ± 0.0695
4,CTCGAGGATATCAAGATCTGGCCTCGGCCGCCCATACGGAACCTCTAGCTAGCCGACTCACTATAGGGATAATCGCCCTGAGCAAAGACC,0.364 ± 0.092
5,CTCGAGGATATCAAGATCTGGCCTCGGCTGCCCACGCGGAACCTCTAGCTAGCCGACTCACTATAGGGATAATCGCCCTGAGCAAAGACC,0.958 ± 0.086
6,CTCGAGGATATCAAGATCTGGCCTCGGCGCGTGGGGGGGAACCTCTAGCTAGCCGACTCACTATAGGGATAATCGCCCTGAGCAAAGACC,1.28 ± 0.104
7,CTCGAGGATATCAAGATCTGGCCTCGGCGCGTGGGCGGGAACCTCTAGCTAGCCGACTCACTATAGGGATAATCGCCCTGAGCAAAGACC,4.32 ± 0.0557
8,CTCGAGGATATCAAGATCTGGCCTCGGCGGGTGGGCGGGAACCTCTAGCTAGCCGACTCACTATAGGGATAATCGCCCTGAGCAAAGACC,1.66 ± 0.0839
9,CTCGAGGATATCAAGATCTGGCCTCGGCAAGTGGGCGGGAACCTCTAGCTAGCCGACTCACTATAGGGATAATCGCCCTGAGCAAAGACC,2.06 ± 0.0801
10,CTCGAGGATATCAAGATCTGGCCTCGGCGCGTGTGCGGGAACCTCTAGCTAGCCGACTCACTATAGGGATAATCGCCCTGAGCAAAGACC,0.312 ± 0.112
11,CTCGAGGATATCAAGATCTGGCCTCGGCCGCCAACGCGGAACCTCTAGCTAGCCGACTCACTATAGGGATAATCGCCCTGAGCAAAGACC,0.204 ± 0.0826
12,CTCGAGGATATCAAGATCTGGCCTCGGCCGCCCACGAGGAACCTCTAGCTAGCCGACTCACTATAGGGATAATCGCCCTGAGCAAAGACC,0.778 ± 0.094
13,CTCGAGGATATCAAGATCTGGCCTCGGCCGCTGCCGCGGAACCTCTAGCTAGCCGACTCACTATAGGGATAATCGCCCTGAGCAAAGACC,0.0482 ± 0.0994
14,CTCGAGGATATCAAGATCTGGCCTCGGCGCGCGGGCGGGAACCTCTAGCTAGCCGACTCACTATAGGGATAATCGCCCTGAGCAAAGACC,1.18 ± 0.1
15,CTCGAGGATATCAAGATCTGGCCTCGGCCCGTGGGCGGGAACCTCTAGCTAGCCGACTCACTATAGGGATAATCGCCCTGAGCAAAGACC,3.06 ± 0.0841
16,CTCGAGGATATCAAGATCTGGCCTCGGCGCGAGGGCGGGAACCTCTAGCTAGCCGACTCACTATAGGGATAATCGCCCTGAGCAAAGACC,0.751 ± 0.109
17,CTCGAGGATATCAAGATCTGGCCTCGGCGCGTGGGCTGGAACCTCTAGCTAGCCGACTCACTATAGGGATAATCGCCCTGAGCAAAGACC,2.62 ± 0.0973
18,CTCGAGGATATCAAGATCTGGCCTCGGCGCGTGGTAGGGAACCTCTAGCTAGCCGACTCACTATAGGGATAATCGCCCTGAGCAAAGACC,0.402 ± 0.089
19,CTCGAGGATATCAAGATCTGGCCTCGGCGCGTGGTTGGGAACCTCTAGCTAGCCGACTCACTATAGGGATAATCGCCCTGAGCAAAGACC,0.34 ± 0.0919
20,CTCGAGGATATCAAGATCTGGCCTCGGCCGCCCACGTGGAACCTCTAGCTAGCCGACTCACTATAGGGATAATCGCCCTGAGCAAAGACC,1.68 ± 0.0823
21,CTCGAGGATATCAAGATCTGGCCTCGGCGCGTGGTCCGGAACCTCTAGCTAGCCGACTCACTATAGGGATAATCGCCCTGAGCAAAGACC,0.192 ± 0.0971
22,CTCGAGGATATCAAGATCTGGCCTCGGCGTTTGGGCGGGAACCTCTAGCTAGCCGACTCACTATAGGGATAATCGCCCTGAGCAAAGACC,0.123 ± 0.0893
23,CTCGAGGATATCAAGATCTGGCCTCGGCGCGTGGTGGGGAACCTCTAGCTAGCCGACTCACTATAGGGATAATCGCCCTGAGCAAAGACC,0.205 ± 0.103
24,CTCGAGGATATCAAGATCTGGCCTCGGCCGCGGTCGCGGAACCTCTAGCTAGCCGACTCACTATAGGGATAATCGCCCTGAGCAAAGACC,0.00429 ± 0.0911
25,CTCGAGGATATCAAGATCTGGCCTCGGCGCGTGGTTTGGAACCTCTAGCTAGCCGACTCACTATAGGGATAATCGCCCTGAGCAAAGACC,0.236 ± 0.101
26,CTCGAGGATATCAAGATCTGGCCTCGGCCGCCCACACGGAACCTCTAGCTAGCCGACTCACTATAGGGATAATCGCCCTGAGCAAAGACC,1.63 ± 0.0957
27,CTCGAGGATATCAAGATCTGGCCTCGGCGCGTGGTGAGGAACCTCTAGCTAGCCGACTCACTATAGGGATAATCGCCCTGAGCAAAGACC,0.258 ± 0.102
28,CTCGAGGATATCAAGATCTGGCCTCGGCAACCCACGCGGAACCTCTAGCTAGCCGACTCACTATAGGGATAATCGCCCTGAGCAAAGACC,0.721 ± 0.102
29,CTCGAGGATATCAAGATCTGGCCTCGGCGCGTGGCGGGGAACCTCTAGCTAGCCGACTCACTATAGGGATAATCGCCCTGAGCAAAGACC,0.049 ± 0.11
